# PubChem BioAssay (NCI)
# The panel holds about 79,000 compounds, 15% with a hit somewhere; the sample as a whole holds those more often. Values without a mark were called inactive. Active and inactive are the calls of the source. No stated cut-off is given here; in the data, active means growth inhibition above about 70%; inactive means the rest.
# Tests used:
# [1] = NCI Yeast Anticancer Drug Screen. Data for the rad50 strain (AID 155);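 further: 0% = growth of vehicle-only cultures of the same strain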; conditions: S. cerevisiae rad50 strain growth inhibition; at 50.0 µM; stronger effect = higher value
# How it was run: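 Inhibition values express reduced yeast growth in compound-treated cultures relative to vehicle-treated controls.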
# [2] = NCI Yeast Anticancer Drug Screen. Data for the mec2-1 strain (AID 157); conditions: S. cerevisiae mec2-1 strain, at 50.0 µM, stronger effect = higher value
# How it was run: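 Using mec2-1 yeast: add compound, measure growth, express inhibition versus vehicle-treated cultures.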
# [3] = NCI Yeast Anticancer Drug Screen. Data for the sgs1 mgt1 strain (AID 161);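 further: 0% = growth of cultures given vehicle only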; conditions: S. cerevisiae sgs1 mgt1 strain, at 50.0 µM, stronger effect = higher value
# How it was run: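 Compounds are added to genetically altered yeast, and growth is compared with cultures given vehicle alone to give percent inhibition.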
# [4] = NCI Yeast Anticancer Drug Screen. Data for the cln2 rad14 strain (AID 165);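 further: 0% = growth equal to vehicle treated cultures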; conditions: S. cerevisiae cln2 rad14 strain, at 50.0 µM, stronger effect = higher value
# How it was run: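 Yeast strain cln2 rad14, bearing defects in cell cycle control and DNA repair, serves as the test system; values reflect growth inhibition compared with vehicle.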
# [5] = NCI Yeast Anticancer Drug Screen. Data for the bub3 strain (AID 167); conditions: S. cerevisiae bub3 mutant strain, at 50.0 µM, stronger effect = higher value
# How it was run: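 Steps: expose the mutant yeast strain to compound; grow alongside vehicle-treated cultures; measure growth; express inhibition against the vehicle cultures.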
# [6] = NCI Yeast Anticancer Drug Screen. Data for the mlh1 rad18 strain (AID 175); conditions: S. cerevisiae mlh1 rad18 strain growth inhibition; at 50.0 µM; stronger effect = higher value
# How it was run: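 Steps: expose repair-defective yeast to compound; measure growth; express inhibition against vehicle-treated controls.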
SMILES,growth inhibition [1],growth inhibition [2] [%],growth inhibition [3],growth inhibition [4] [%],growth inhibition [5] [%],growth inhibition [6] [%]
Cc1[nH]c(=O)c(C#N)c(C)c1[N+](=O)[O-],-0.05%,20.3,3.95%,-35.7,10.6,1.9
CN(C)c1nc(=NCc2cccs2)ss1,71.2% (active),46.3,77.5% (active),45.2,60.5,65.7
Cc1ccc(Nc2ncnc3sc(SCc4ccccc4)nc23)cc1,-34.5%,-20.4,-24.2%,3.75,-24.6,-28.1
C=COC(=O)C(Cc1ccccc1)NC(=O)OCc1ccccc1 (stereo not given),-5.2%,10.8,-23.2%,10.6,-7.65,6.9
Nc1ccn(C2OC(CO)C(O)C2Br)c(=O)n1 (stereo not given),3.9%,8.75,14.2%,-12,-10.1,14.1
O=C(OCCN1CCCCC1)C(c1ccccc1)C1(O)CCSCC1 (stereo not given),9.6%,22.9,32.6%,25.9,17.9,5.15
CN(C)CCCNc1nc2cc(Cl)ccc2o1,-7.1%,-9.85,-5.7%,-38.6,6.7,-2.4
Nc1[nH]nc2nc3n(c(=O)c12)CCCCC3,7.1%,19.7,5.6%,5.55,-5.75,-4.15
COc1ccc(Nc2nc3ccccc3nc2C(=O)O)cc1OC,-23.9%,12.1,-9.6%,6.15,26.1,-33.8
CCC(C(O)C(C)C)[N+](=O)[O-] (stereo not given),14.2%,1.45,6.35%,-6.5,0.05,3.3
COc1cc(C2c3cc4c(cc3OC(N3CCCC3)C2C)OCO4)cc(OC)c1OC (stereo not given),22.4%,-0.5,-2.9%,5.75,3.1,6.55
COc1ccc2cc(-c3ccc(OC)c(OC)c3)c(=O)oc2c1,-12.4%,-9.9,-7.65%,-8.9,-7.15,-18.2
COC(=O)CC(C)N(c1cccc(Cl)c1)S(=O)(=O)c1ccc(C)cc1 (stereo not given),52.3%,7.1,76.3% (active),-30.9,24.1,32.5
O=[N+]([O-])c1ccc(N=CNc2ccc([N+](=O)[O-])cc2)cc1,-15.9%,-13.1,-1.5%,-12,17.1,-6.65
CCOC(=O)c1[nH]c(-c2ccc(OC)cc2)c(C(=O)OCC)c1-c1ccccc1,38.6%,-4.7,28.8%,-0.2,3.05,24.1
COc1ccc(/C=C/C=C/C(=O)O)cc1OC,-2.8%,-9.7,-12.4%,5.85,2.8,15.1
CC(C)(C(=O)Cc1ccccc1)c1ccccc1,-29.5%,-21.4,-10.2%,31.1,0.2,-11.3
Cc1cc(C)c(C(=O)Oc2ccc(C)c(CC(Cl)(Cl)Cl)c2)c(C)c1,32.8%,9,4.85%,19.1,-0.2,14.4
S=C(NCc1cccnc1)Nc1ccc(Cl)c(Cl)c1,26.8%,13.3,27.9%,5.85,27.6,13.7
CC(N)C(=O)NC(C(=O)O)C(C)C (stereo not given),-2.4%,-2.55,-16.1%,-14.7,0.3,-23.4

SMILES,growth inhibition [1],growth inhibition [2] [%],growth inhibition [3],growth inhibition [4] [%],growth inhibition [5] [%],growth inhibition [6] [%]
COc1cc2c(cc1OC)C(c1ccccc1)ON(C)CC2 (stereo not given),-4.15%,-1.7,-3.35%,-13.4,1.45,1.35
CCN1c2nc3ccccc3nc2N(CC)c2nc3ccccc3nc21,-30.1%,12.5,23.9%,6.55,3.45,5.3
O=C(c1ccc(Cl)cc1)c1onc(-c2ccccc2)c1-c1ccccc1,-13.6%,0,-0.3%,-43.9,-9.2,-3.05
COc1cc(/C=C2/Cc3ccccc3C2=O)ccc1O,47%,24.1,20.4%,22.9,26.7,26.6
CCOC(=O)CNC=O,33.5%,-6.1,-2.7%,26.4,-1.8,8.55
CCCCc1c2c(nc3c1CCc1cc4c(nc1-3)-c1nc3c(c(CCCC)c1CC4)CCC/C3=C\c1ccccc1)/C(=C/c1ccccc1)CCC2,16.6%,3.2,-0.25%,5.4,5.05,2.8
Cc1c(C)n2c(=O)n(-c3ccccc3)c(=O)n2c1=O,-38%,-27.1,-5.55%,-27.2,-7.75,-1.85
CC[n+]1nc2ccccc2c(=Nc2ccccc2[N+](=O)[O-])[n-]1,11.8%,13.1,12.3%,29.4,25.2,7.15
O=S(=O)(N=S(c1ccccc1)c1ccccc1)c1ccccc1,-67%,-66.2,-63.1%,-20.9,-59.6,-51.2
Oc1cccc2c(NC(=S)Nc3ccccc3)cccc12,37.2%,22.8,18.2%,15.5,39.5,32.9
Cn1c(=O)c2[nH]c(CCCc3ccc([N+](=O)[O-])cc3)nc2n(C)c1=O,-2.45%,-5.5,-27.5%,-26.9,-40.5,4.75
O=C(c1nc2ccc([N+](=O)[O-])cc2[nH]c1=O)C(O)c1ccc([N+](=O)[O-])cc1 (stereo not given),-1.9%,-6.2,12.9%,10.1,-25.4,31.5
CC(C)CCCC(C)C1CCC2C3CC=C4CC(OP(=O)(N5CC5)N5CC5)CCC4(C)C3CCC12C (stereo not given),26.8%,1.4,11.4%,19.3,-4.1,12.2
COC(=O)C1CCc2c(ccc3cc(OC)ccc23)C1(C)C(=O)OC (stereo not given),-14.5%,-7.65,-7.4%,-40.1,-2.2,-10.2
c1ccc(C2OCCO2)c(OCCOc2cc(OCCOc3ccccc3C3OCCO3)c(OCCOc3ccccc3C3OCCO3)cc2OCCOc2ccccc2C2OCCO2)c1,-7.6%,-18.9,-9.9%,0.3,-4.3,12.3
OCc1ccc(CO)cc1,18.4%,29.6,-15.6%,-4.2,8.65,7.2
Cc1ccc(Cl)cc1NC(=O)Nc1ccc(Cl)c(Cl)c1,-13.1%,-11.1,-4.25%,-4.5,18.2,-4.75
O=S1(=O)CCCC1C(O)c1ccccc1 (stereo not given),13.8%,-5.75,-8.85%,-60.2,1.55,-15.1
CC(CC#N)NC(=O)C1CCC(N)=N1 (stereo not given),-14.3%,-18.2,-8.95%,1.4,-7.35,-9.9
CC(C)C1OCC=CCO1,7.65%,-6.7,-13.2%,-9.85,13.7,-3
